From PubChem BioAssay
Rows were chosen to be rich in hits. Some 2.9% of all compounds tested hit in one or more screens of this group.
PAFAH1B3 FP inh = blocks human PAF acetylhydrolase 1B catalytic subunit 3. recombinant PAFAH1B3, FP-rhodamine probe, fluorescence polarization. AID 492972. Q15102. hit rate 0.28% among 340,000. inhibition, % at 3.39 µM;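 active means inhibition above the screen-wide average of all tested compounds plus 3 SD, cut at about 25% in these data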;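 further: 0% = enzyme with DMSO only and 100% = wells lacking PAFAH1B3 protein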
Target sequence (Q15102 whole entry, looked up): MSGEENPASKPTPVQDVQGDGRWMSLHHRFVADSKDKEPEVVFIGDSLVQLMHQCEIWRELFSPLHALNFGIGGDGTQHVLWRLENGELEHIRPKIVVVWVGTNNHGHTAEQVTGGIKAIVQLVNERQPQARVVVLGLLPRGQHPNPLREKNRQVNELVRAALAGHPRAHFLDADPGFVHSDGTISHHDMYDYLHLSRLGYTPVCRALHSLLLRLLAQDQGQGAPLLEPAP
PAFAH2 inh = inhibitors of human PAFAH2 | Q99487 | recombinant PAFAH2, FP-rhodamine activity probe, fluorescence polarization | inhibition, % at 3.39 µM | hit rate 0.99% among 340,000;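 active means inhibition above the mean over all tested compounds plus 3 SD, cut at about 30% in these data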;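 further: inhibitors block probe labeling of enzyme so polarization drops; 0% = enzyme with DMSO and 100% = wells lacking PAFAH2 protein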
PAFAH1B2 inh = PAFAH1B2 (human) inhibition; AID 492953; P68402; inhibition, % at 3.39 µM; recombinant PAFAH1B2, FP-rhodamine activity probe, fluorescence polarization; hit rate 1.2% among 340,000;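 active means inhibition above the mean of all tested compounds plus 3 SD, cut at about 24% in these data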;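 further: 0% = enzyme with DMSO and 100% = wells lacking PAFAH1B2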
LYPLA2 inh = LYPLA2 (human) inhibition in PME1 counter-screen. inhibition, % at 5.9 µM. recombinant LYPLA2, FP-Rh probe fluorescence polarization. AID 2177. O95372. hit rate 0.38% among 320,000;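 active means inhibition above the screen-wide mean plus 3 SD, limit set per campaign, cut at about 26% in these data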;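 further: 0% = LYPLA2 with DMSO and 100% = wells lacking LYPLA2 enzyme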
LYPLA1 counter = counter-screen for PME1 inhibitors: inhibitors of human LYPLA1 | AID 2174 | hit rate 0.16% among 320,000 | recombinant LYPLA1, FP-Rh probe fluorescence polarization | O75608 | inhibition, % at 5.9 µM;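 active means inhibition above the mean of all tested compounds plus 3 SD, set per campaign, cut at about 14% in these data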;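 further: inhibitors block serine hydrolase probe labeling of LYPLA1 so polarization falls; 0% = enzyme with DMSO and 100% = wells lacking LYPLA1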
Target sequence (O75608 whole entry, looked up): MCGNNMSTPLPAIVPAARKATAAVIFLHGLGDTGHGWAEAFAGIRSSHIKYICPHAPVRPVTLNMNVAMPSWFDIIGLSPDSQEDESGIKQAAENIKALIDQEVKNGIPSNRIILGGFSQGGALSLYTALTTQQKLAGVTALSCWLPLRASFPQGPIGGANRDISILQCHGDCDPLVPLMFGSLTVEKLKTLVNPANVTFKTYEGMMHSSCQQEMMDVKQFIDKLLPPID
pPAFAH FP inh = pPAFAH (human) enzyme inhibition; hit rate 1.5% among 330,000; recombinant pPAFAH, FP-rhodamine probe fluorescence polarization; Q13093; inhibition, % at 3.39 µM;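 active means inhibition above the mean inhibition across the screen plus 3 SD, cut at about 25% in these data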;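 further: inhibitors block binding of the rhodamine activity-based probe so polarization drops; 0% = enzyme with DMSO and 100% = wells lacking pPAFAH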
PAFAH2 FP conf = confirmation of human PAFAH2 inhibitors; shares compounds with PAFAH2 inh; recombinant PAFAH2, FP-rhodamine activity probe, fluorescence polarization; hit rate 65% among 2,300; inhibition, % at 3.39 µM;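 active means mean inhibition over three repeats above a set limit taken from the earlier primary screen, cut at about 30% in these data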;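 further: inhibitor blocks binding of rhodamine activity probe so polarization falls; 0% = enzyme with DMSO and 100% = wells lacking PAFAH2 protein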
Numbers without * were called inactive.

For c1ccc(-c2ccc3sccc3n2)cc1 the results were PAFAH1B3 FP inh 0, PAFAH2 inh -1, PAFAH1B2 inh 7, LYPLA2 inh -2, LYPLA1 counter -5 and pPAFAH FP inh 3.
`NC(=O)Nc1ccc(C(=O)OCC(=O)Nc2ccc([N+](=O)[O-])cc2C(F)(F)F)cc1` gave PAFAH1B3 FP inh -5, PAFAH2 inh 66*, PAFAH1B2 inh 2, LYPLA2 inh -11, LYPLA1 counter -8, pPAFAH FP inh -6 and PAFAH2 FP conf 66*.
For O=C(Nc1nncs1)c1cc(S(=O)(=O)N2CCOCC2)ccc1Cl the results were PAFAH1B3 FP inh -4, PAFAH2 inh -1, PAFAH1B2 inh 3, LYPLA2 inh 3, LYPLA1 counter -1 and pPAFAH FP inh -8.
`Cc1ncc([N+](=O)[O-])n1CC(=O)Nc1ccc(OC(F)(F)Cl)cc1` gave PAFAH1B3 FP inh 3, PAFAH2 inh 3, PAFAH1B2 inh 6, LYPLA2 inh 3, LYPLA1 counter 1 and pPAFAH FP inh 3.
Cc1ccc(C(=O)OCC(=O)Nc2ccc3[nH]c(=O)[nH]c3c2)o1 was read as PAFAH1B3 FP inh -2, PAFAH2 inh 1, PAFAH1B2 inh 5, LYPLA2 inh -9, LYPLA1 counter -3 and pPAFAH FP inh 6.
`COc1ccc(Cl)cc1/C=C/c1ccc2cccc(O)c2n1` gave PAFAH1B3 FP inh 3, PAFAH2 inh -7, PAFAH1B2 inh -1, LYPLA2 inh -4, LYPLA1 counter -6 and pPAFAH FP inh 2.
For CC(C)(C)C(=O)O/N=C1\CCS(=O)(=O)c2sccc21 the results were PAFAH1B3 FP inh -8, PAFAH2 inh 41*, PAFAH1B2 inh 6, LYPLA2 inh 3, LYPLA1 counter 2, pPAFAH FP inh 2 and PAFAH2 FP conf 34*.
Screening Cc1[nH]c2ccccc2c1SCc1nnc(SCc2ccc(Cl)cc2)n1C returned PAFAH1B3 FP inh 5, PAFAH2 inh 30*, PAFAH1B2 inh 23, LYPLA2 inh 7, LYPLA1 counter 0, pPAFAH FP inh 9 and PAFAH2 FP conf 30*.
O=C(COC(=O)c1ccc(F)c(S(=O)(=O)N2CCCCC2)c1)NCc1ccc(F)cc1 was read as PAFAH1B3 FP inh 7, PAFAH2 inh 32*, PAFAH1B2 inh 1, LYPLA2 inh 1, LYPLA1 counter 1, pPAFAH FP inh 8 and PAFAH2 FP conf 17.
Cc1ccc(S(=O)(=O)N(C)C)cc1NC(=O)C1CCN(C(=O)Nc2ccccc2)CC1 was read as PAFAH1B3 FP inh -1, PAFAH2 inh 3 and PAFAH1B2 inh 1.
For CSc1nc2[nH]c(=O)n(O)c(=O)c2n1Cc1ccccc1 the results were PAFAH1B3 FP inh -6, PAFAH2 inh 37*, PAFAH1B2 inh 13 and PAFAH2 FP conf 8.
For O=C(COC(=O)C1=Cc2ccccc2OC1)NCc1ccccc1 the results were PAFAH1B3 FP inh 0, PAFAH2 inh 31*, PAFAH1B2 inh 2, LYPLA2 inh 2, LYPLA1 counter 3, pPAFAH FP inh 3 and PAFAH2 FP conf 23.
COC(C#CCCN(C)C)(c1ccccc1)c1ccccc1 was read as PAFAH1B3 FP inh -1, PAFAH2 inh 1, PAFAH1B2 inh 1, LYPLA2 inh -2, LYPLA1 counter -4 and pPAFAH FP inh -3.
Screening Cn1nccc1C(=O)OCC(=O)Nc1ccccc1 returned PAFAH1B3 FP inh -4, PAFAH2 inh 40*, PAFAH1B2 inh -3 and PAFAH2 FP conf 28.
For CCC1Oc2ccc(C)cc2N(CC(=O)NCc2cc(OC)ccc2OC)C1=O (stereo unspecified) the results were PAFAH1B3 FP inh -6, PAFAH2 inh -1, PAFAH1B2 inh 6, LYPLA2 inh 4, LYPLA1 counter -1 and pPAFAH FP inh 2.
Screening O=C1CC(=C(c2ccccc2)c2ccccc2)C(=O)N1CCCN1CCN(c2cccc(Cl)c2)CC1 returned PAFAH1B3 FP inh 10, PAFAH2 inh -2, PAFAH1B2 inh 1, LYPLA2 inh -6, LYPLA1 counter 0 and pPAFAH FP inh 10.
`COc1ccc(/C=C/C(=O)OCC(=O)Nc2cccc(S(=O)(=O)NC3=NCCCCC3)c2)cc1` gave PAFAH1B3 FP inh 9, PAFAH2 inh 68*, PAFAH1B2 inh -2, pPAFAH FP inh 3 and PAFAH2 FP conf 50*.
